About 83,000 compounds went through this panel and 20% of them were active in at least one assay; those are over-represented in the sample as a whole.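 Growth was measured after 48 h exposure to one concentration of compound in 96-well plates. Values under 10 count as active.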 The source made the active and inactive calls.
Columns and labels:
Assay in all cases: NCI-60 one-dose screen, 48 h (100 = growth as untreated, 0 = no growth, -100 = all killed)
Details in all cases: 10 µM unless noted
NCI-H23 lung = test system: NCI-H23 lung
NCI-H226 lung = test system: NCI-H226 lung
NCI-H322M lung = test system: NCI-H322M lung
HOP-62 NSCLC = test system: HOP-62 NSCLC
HOP-92 NSCLC = test system: HOP-92 NSCLC
NCI-H522 lung = test system: NCI-H522 lung
A549/ATCC NSCLC = test system: A549/ATCC NSCLC
786-0 renal = test system: 786-0 renal
NCI-H460 lung = test system: NCI-H460 lung
COLO 205 colon = test system: COLO 205 colon

Measured: growth

CCOC(=O)C1=C(C)NC(C)=C(C(=O)OCC)C1c1cc(Br)c(O)c(OC)c1
active: NCI-H522 lung -37.5%
inactive: NCI-H23 lung 34.3% | NCI-H226 lung 32.7% | NCI-H322M lung 55.3% | HOP-62 NSCLC 31.8% | HOP-92 NSCLC 16.3% | A549/ATCC NSCLC 33.2% | 786-0 renal 29.1%

Clc1ccc(N2N=C(c3cccc(Nc4ccncc4)c3)CC2c2ccc(Br)cc2)cc1 (centres undefined)
inactive: NCI-H23 lung 57.1% | NCI-H226 lung 92.2% | NCI-H322M lung 66.2% | HOP-92 NSCLC 60.3% | A549/ATCC NSCLC 16.7% | 786-0 renal 105%
active: HOP-62 NSCLC -39.3% | NCI-H460 lung -82.6% | COLO 205 colon -48.7%

COc1ccc(Cn2nc(-c3cc(OC)c(OC)c(OC)c3)c3c2CCc2cnoc2-3)cc1OC
inactive: NCI-H23 lung 62.4% | NCI-H226 lung 84.5% | NCI-H322M lung 75.9% | HOP-62 NSCLC 57.2% | HOP-92 NSCLC 33.3% | NCI-H522 lung 15.2% | A549/ATCC NSCLC 52.2% | 786-0 renal 66.5% | COLO 205 colon 74.4%

N#C/C(=C\c1ccc(Br)cc1)n1nnc2cccc(F)c21
active: HOP-92 NSCLC -23.7% | COLO 205 colon -12.5%
inactive: NCI-H23 lung 23.8% | NCI-H226 lung 41.9% | NCI-H322M lung 32.3% | HOP-62 NSCLC 40% | NCI-H522 lung 18.4% | A549/ATCC NSCLC 20.9% | 786-0 renal 11.2%

COc1ccc(-c2c[nH]c(C(=O)O)c2-c2cc(OC)c3c(c2OC)OCO3)cc1
inactive: NCI-H23 lung 98.9% | NCI-H226 lung 95.3% | NCI-H322M lung 95% | HOP-62 NSCLC 95.6% | HOP-92 NSCLC 110% | NCI-H522 lung 97% | A549/ATCC NSCLC 103% | 786-0 renal 104% | COLO 205 colon 102%

Fc1cc(C2=NNC(c3ccc[nH]3)C2)ccc1-n1ccc(C(F)(F)F)n1 (centres undefined)
inactive: NCI-H23 lung 89.2% | NCI-H226 lung 83.9% | NCI-H322M lung 86.3% | HOP-62 NSCLC 80.3% | HOP-92 NSCLC 102% | NCI-H522 lung 73.6% | A549/ATCC NSCLC 68.4% | 786-0 renal 85.8% | COLO 205 colon 109%

CC(=O)O[C@H]1CC[C@@]2(C)[C@@H](CC[C@@H]3[C@@H]2CC[C@@]2(C)[C@H]3CC[C@]2(O)C(C)=O)C1
inactive: NCI-H23 lung 101% | NCI-H226 lung 89.8% | NCI-H322M lung 91.9% | HOP-62 NSCLC 95.3% | HOP-92 NSCLC 101% | NCI-H522 lung 96.8% | A549/ATCC NSCLC 92.1% | 786-0 renal 98.1% | COLO 205 colon 107%

CCCCN(CCCC)CCc1c(C)cc(C)c(CCN(CCCC)CCCC)c1O
inactive: NCI-H226 lung 26.8% | NCI-H322M lung 35.5% | HOP-62 NSCLC 62.4% | A549/ATCC NSCLC 41.5% | 786-0 renal 41.1% | COLO 205 colon 20%
active: NCI-H23 lung 4.18% | NCI-H460 lung 7.59% | HOP-92 NSCLC -11.3%

COc1ccc2c(c1)OC1=C(C(=O)OC1)C2c1cc(OC)c(OC)c(OC)c1 (centres undefined)
inactive: NCI-H23 lung 31.8% | NCI-H226 lung 26.8% | NCI-H322M lung 52.6% | HOP-62 NSCLC 33.2% | HOP-92 NSCLC 74.8% | A549/ATCC NSCLC 20.7% | 786-0 renal 36.8%
active: NCI-H522 lung -32.5% | COLO 205 colon 1.87%

O=C1NC(=O)C(=Cc2cn(Cc3ccccn3)c3ccccc23)C(=O)N1
inactive: NCI-H23 lung 103% | NCI-H226 lung 79.7% | NCI-H322M lung 105% | HOP-62 NSCLC 92.7% | HOP-92 NSCLC 95.8% | NCI-H522 lung 92.6% | A549/ATCC NSCLC 76.3% | 786-0 renal 100% | COLO 205 colon 54.4%

C=C(C)[C@H]1CC/C(C)=C/CC[C@]2(C)O[C@H]2CC/C(COC(=O)[C@@H](OC(C)=O)[C@H](NC(=O)c2ccccc2)c2ccccc2)=C\[C@@H]1O
inactive: NCI-H23 lung 98.5% | NCI-H226 lung 95% | NCI-H322M lung 104% | HOP-62 NSCLC 97.6% | HOP-92 NSCLC 59.4% | NCI-H522 lung 59.5% | A549/ATCC NSCLC 87.3% | 786-0 renal 85.1% | COLO 205 colon 113%

Cc1cc2nc(-c3ccccc3)c(-c3ccccc3)nc2cc1C
inactive: NCI-H23 lung 98.2% | NCI-H226 lung 94.9% | NCI-H322M lung 112% | HOP-62 NSCLC 111% | HOP-92 NSCLC 89.6% | NCI-H522 lung 94.9% | A549/ATCC NSCLC 97.9% | 786-0 renal 95.4% | COLO 205 colon 119%

Cc1cc(C(=O)Nc2ncnc3nc[nH]c23)no1
inactive: NCI-H23 lung 101% | NCI-H226 lung 92.3% | NCI-H322M lung 90.6% | HOP-62 NSCLC 92.6% | NCI-H460 lung 106% | HOP-92 NSCLC 102% | A549/ATCC NSCLC 100% | 786-0 renal 103% | COLO 205 colon 104%

COc1ccc2c(c1)OC13Oc4cc(OC)ccc4C=C1CCCC3=C2
inactive: NCI-H23 lung 48.3% | NCI-H226 lung 64.1% | NCI-H322M lung 80.8% | HOP-62 NSCLC 41.4% | HOP-92 NSCLC 26.6% | NCI-H522 lung 20.4% | A549/ATCC NSCLC 75% | 786-0 renal 38.7%

CCCCCN1C=C/C(=C\C(=O)N(C)c2cccc3ccccc23)c2ccccc21
inactive: NCI-H23 lung 81.4% | NCI-H226 lung 101% | NCI-H322M lung 97.7% | HOP-62 NSCLC 102% | HOP-92 NSCLC 92.6% | NCI-H522 lung 83.1% | A549/ATCC NSCLC 102% | 786-0 renal 96.8% | COLO 205 colon 109%

[2H]C1([2H])NC([2H])([2H])C([2H])([2H])N(c2ccc(Nc3ncc4cc(C(=O)N(C)C)n(C5CCCC5)c4n3)nc2)C1([2H])[2H]
inactive: NCI-H23 lung 69.9% | NCI-H226 lung 71.2% | NCI-H322M lung 78.7% | HOP-62 NSCLC 60.3% | HOP-92 NSCLC 76.1% | NCI-H522 lung 82.7% | A549/ATCC NSCLC 51.5% | 786-0 renal 61.1% | COLO 205 colon 38.3%

COc1cc(NCCN(CC(C)C)C2CCCC2)c2ncccc2c1
inactive: NCI-H23 lung 81.1% | NCI-H226 lung 92% | NCI-H322M lung 118% | HOP-62 NSCLC 82.9% | HOP-92 NSCLC 95.9% | NCI-H522 lung 78.1% | A549/ATCC NSCLC 81.7% | 786-0 renal 98.1% | COLO 205 colon 101%

COc1cc(C(=O)/C=C/c2c(C)n([O-])c3ccc(Cl)cc3[n+]2=O)cc(OC)c1OC
inactive: NCI-H23 lung 72% | NCI-H226 lung 93.2% | NCI-H322M lung 102% | HOP-62 NSCLC 82% | A549/ATCC NSCLC 81.5% | 786-0 renal 61.7% | COLO 205 colon 36.4%
active: HOP-92 NSCLC -31.2% | NCI-H522 lung -77.3%

COc1cc(/C=C2\C(=O)N(Cc3ccc(Cl)cc3)c3ccccc32)cc(OC)c1OC
active: A549/ATCC NSCLC 9.8%
inactive: NCI-H23 lung 34.4% | NCI-H226 lung 46.7% | NCI-H322M lung 66.9% | HOP-62 NSCLC 55.9% | NCI-H460 lung 25.2% | HOP-92 NSCLC 44% | 786-0 renal 32.7% | COLO 205 colon 48%

CCC(=O)c1ccc(O)c(OC)c1
inactive: NCI-H23 lung 96.1% | NCI-H226 lung 72.4% | NCI-H322M lung 106% | HOP-62 NSCLC 104% | HOP-92 NSCLC 82.6% | NCI-H522 lung 88.2% | A549/ATCC NSCLC 86.5% | COLO 205 colon 120%
active: 786-0 renal 4.29%

CC(=O)c1cc2c(N)c(C(=O)Nc3cncc4ccccc34)sc2nc1C
inactive: NCI-H23 lung 101% | NCI-H226 lung 105% | NCI-H322M lung 113% | HOP-62 NSCLC 93.5% | HOP-92 NSCLC 98.6% | NCI-H522 lung 92.1% | A549/ATCC NSCLC 106% | 786-0 renal 98.4% | COLO 205 colon 121%

CN1CCN(c2cnc(C(=O)Nc3cc(F)cc4cccnc34)cn2)CC1
inactive: NCI-H23 lung 39.6% | NCI-H226 lung 90.1% | NCI-H322M lung 83.9% | HOP-62 NSCLC 98.6% | HOP-92 NSCLC 79.1% | NCI-H522 lung 22% | A549/ATCC NSCLC 92.4% | 786-0 renal 56% | COLO 205 colon 21.2%

CC[C@H](C)[C@@H]1NC(=O)[C@H](Cc2ccc(O)cc2)N(C)C(=O)[C@H](Cc2ccccc2)NC(=O)CN(C)C(=O)[C@@H]2CCCN2C(=O)[C@@H](Cc2ccccc2)N(C)C(=O)[C@H](CC(C)C)NC1=O
inactive: 786-0 renal 10.6%
active: NCI-H23 lung -15.1% | NCI-H226 lung -8.47% | NCI-H322M lung -20.2% | HOP-62 NSCLC 0.573% | HOP-92 NSCLC -3.08% | NCI-H522 lung 0.571% | A549/ATCC NSCLC 2.11% | COLO 205 colon -25.1%

Cc1ccccc1C(c1ccccc1)c1ccccc1C
inactive: NCI-H23 lung 94.4% | NCI-H226 lung 22.1% | NCI-H322M lung 90.9% | HOP-62 NSCLC 69.5% | HOP-92 NSCLC 79.7% | NCI-H522 lung 77.1% | A549/ATCC NSCLC 73.6% | 786-0 renal 98.8% | COLO 205 colon 105%

CCOC(=O)N1CCc2c(sc3nc4nc[nH]n4c(=O)c23)C1
inactive: NCI-H23 lung 95% | NCI-H226 lung 82.4% | NCI-H322M lung 109% | HOP-62 NSCLC 86.6% | NCI-H460 lung 109% | HOP-92 NSCLC 93.8% | A549/ATCC NSCLC 100% | 786-0 renal 99.6% | COLO 205 colon 102%

Brc1ccc(C2CC(c3cccc(Nc4ccncc4)c3)=NN2c2ccccc2)cc1 (centres undefined)
active: COLO 205 colon 0.175%
inactive: NCI-H23 lung 85.6% | NCI-H226 lung 95% | NCI-H322M lung 87.3% | HOP-62 NSCLC 77.2% | HOP-92 NSCLC 62.5% | NCI-H522 lung 87.4% | A549/ATCC NSCLC 54.7% | 786-0 renal 90.2%

COC(=O)Nc1nc2ccc(C(=O)c3cccc(I)c3)cc2[nH]1
inactive: NCI-H23 lung 22.1% | NCI-H226 lung 51.4% | NCI-H322M lung 39.4% | HOP-62 NSCLC 37% | HOP-92 NSCLC 51.5% | A549/ATCC NSCLC 15.3% | 786-0 renal 27.2%
active: NCI-H522 lung -29.2% | COLO 205 colon -29.7%

COc1cccc(NC(=O)c2cccc(-c3cc(=O)c4c(OC)c(OC)c(OC)cc4o3)c2)c1
inactive: NCI-H23 lung 63.1% | NCI-H226 lung 63.3% | NCI-H322M lung 80.1% | HOP-62 NSCLC 59.5% | NCI-H460 lung 60.1% | HOP-92 NSCLC 41.9% | A549/ATCC NSCLC 62.8% | 786-0 renal 68.9% | COLO 205 colon 68.3%

CCOC(=O)c1c(SC)nn(-c2cc(=O)[nH]c3ccc(Br)cc23)c1N
inactive: NCI-H23 lung 96% | NCI-H226 lung 99.2% | NCI-H322M lung 106% | HOP-62 NSCLC 89.7% | HOP-92 NSCLC 95.8% | NCI-H522 lung 95.1% | A549/ATCC NSCLC 98.1% | 786-0 renal 97.6% | COLO 205 colon 98.2%

Source: PubChem BioAssay (NCI)
